Data reported in PubChem BioAssay (Tox21).
Several values for one entry are separate records, joined by “and”; a condition that tells them apart may be missing. Identical values can stand only once. Records with an inconclusive call do not appear. Where a structure was tested more than once in an assay, its records may differ in their call. Activity calls are given as the source filed them. Unless noted, calls come from the whole dose curve; as a rule, active = well fitted curve in the direction sought with a large enough effect in the repeat runs; inconclusive = weak or mixed curves; inactive = no such curve, though single readings can be large; an effect the other way counts as inactive or inconclusive.

Columns and labels:
[1] = qHTS assay to identify small molecule antagonists of the progesterone receptor (PR) signaling pathway - cell viability counter screen (AID 1346798); note: series mostly up to about 92 µM; nearly all actives have a fitted effect of over 50% in size
Procedure, shortened: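 Viability was determined by ATP-based luminescence (CellTiter-Glo) in PR-UAS-bla HEK293T cells cultured in 2% charcoal-stripped serum and incubated 16 hr with compounds under R5020 stimulation.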

[2] = qHTS assay to identify small molecule agonists of the progesterone receptor (PR) signaling pathway - cell viability counter screen (AID 1346799; calls by dose curve; note: nearly all actives have a fitted effect of over 45% in size)
Procedure, shortened: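 Viability was scored by ATP luminescence (CellTiter-Glo, 30 min, room temperature) in the same wells used for the reporter readout, after 16 hr compound exposure of PR-UAS-bla HEK293T cells.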

[3] = qHTS assay to identify small molecule antagonists of the TGF-beta/Smad signaling pathway - cell viability counter screen (AID 1346824); note: nearly all actives have a fitted effect of over 50% in size
Procedure, shortened: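 Cytotoxicity counter-screen run in the same wells as the beta-lactamase Smad reporter read: CellTiter-Glo luminescence after 30 min at room temperature. HEK 293T SBE-bla cells had 5 hr compound exposure at 37 C with TGF-beta1 (0.25 ng/mL stock).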

[4] = qHTS assay to identify small molecule agonists of the TGF-beta/Smad signaling pathway - cell viability counter screen (AID 1346829); note: top concentration of the series differs between compounds; nearly all actives have a fitted effect of over 45% in size
Procedure, shortened: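 Tox21 qHTS format: SBE-bla HEK 293T cells treated with DMSO-dissolved compounds for 5 hr; CellTiter-Glo luminescence after 30 min at room temperature.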

[5] = qHTS assay to identify small molecule agonists of the TGF-beta/Smad signaling pathway (AID 1346859; active = well fitted activation curve with a large enough effect in the signal ratio in the repeat runs, not every such curve was filed as active; the % refers to the signal ratio; note: series mostly up to about 77 µM)
Procedure, shortened: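 Dual-wavelength fluorescence (460/530 nm emission) quantified beta-lactamase expression under the Smad binding element in HEK 293T cells following 5 hr compound treatment at 37 C.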

[6] = Human pregnane X receptor (PXR) small molecule agonists, qHTS cell viability counter screen (AID 1346977); note: nearly all actives have a fitted effect of over 50% in size
Procedure, shortened: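 HepG2 cells stably carrying the PXR-Luc reporter are cultured with 5% charcoal-stripped FBS and treated with compounds for 24hr. CellTiter-Fluor is added at 23hr and fluorescence is read after 1hr.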

[7] = Caspase-3/7 induction in HepG2 cells by small molecules, qHTS assay (AID 1346978); note: nearly all actives have a fitted effect of over 15% in size
Procedure, shortened: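 Caspase-3/7 induction was measured by Caspase-Glo 3/7 luminescence (30 min, room temperature) after a 17 hr compound exposure of wild-type HepG2 cells seeded at 2,000 per well and pre-incubated 5 hr.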

[8] = Caspase-3/7 induction in CHO-K1 cells by small molecules, qHTS cell viability counter screen (AID 1346979); note: nearly all actives have a fitted effect of over 35% in size
Procedure, shortened: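 Seeding: 1,500 CHO-K1 cells/well. Rest: 5hr, 37C. Treatment: compounds in DMSO, 16hr. Read: CellTiter-Fluor, 1hr, fluorescence.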

[9] = Caspase-3/7 induction in CHO-K1 cells by small molecules, qHTS assay (AID 1346980); note: nearly all actives have a fitted effect of over 15% in size
Procedure, shortened: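 Luminescent Caspase-Glo 3/7 read (30min, room temperature) quantified apoptosis induction. Cells were wild-type CHO-K1, treated with compound for 17hr at 37 C and 5% CO2.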

[10] = Caspase-3/7 induction in HepG2 cells by small molecules, qHTS cell viability counter screen (AID 1346981); note: series mostly up to about 92 µM; nearly all actives have a fitted effect of over 30% in size
Procedure, shortened: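 The parent HepG2 line is plated at 2,000 cells per well and rested 5 hr before compound pinning from DMSO stocks. Following a 16-hr treatment at 37 C, a fluorogenic live-cell substrate (CellTiter-Fluor) reports viability after 1 hr.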

[11] = target: Nuclear receptor subfamily 1 group I member 2 (Homo sapiens) (UniProt O75469); test: Human pregnane X receptor (PXR) small molecule agonists, qHTS assay (AID 1346982); note: nearly all actives have a fitted effect of over 35% in size; note: potency is the fitted concentration of half-maximal effect
Procedure, shortened: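 After plating in 5% charcoal-stripped FBS and a 5 hr rest, PXR-Luc HepG2 cells received compounds in DMSO. Following 24 hr at 37 C, ONE-Glo was added and light output read.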

[12] = target: Cytochrome P450 2D6 (Homo sapiens) (UniProt P10635); test: Cytochrome P450 Family 2 Subfamily D Member 6 (CYP2D6) small molecule antagonists: luciferase reporter qHTS assay (AID 1671196); note: nearly all actives have a fitted effect of over 50% in size; note: potency is the fitted concentration of half-maximal effect; for activity change, negative = inhibition: series mostly up to about 120 µM
Procedure, shortened: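 Quantitative HTS of Tox21 chemicals against CYP2D6 using a luminescent proluciferin substrate. After NADPH addition, 1 h room-temperature reaction; luminescence recorded 20 min post detection reagent.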

[13] = target: Cytochrome P450 2C19 (Homo sapiens) (UniProt P33261); test: Cytochrome P450 Family 2 Subfamily C Member 19 (CYP2C19) small molecule antagonists: luciferase reporter qHTS assay (AID 1671197); note: nearly all actives have a fitted effect of over 65% in size; note: potency is the fitted concentration of half-maximal effect; for activity change, negative = inhibition: series mostly up to about 120 µM
Procedure, shortened: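 Relative luminescence units recorded 20 min after the detection reagent stopped a 1 h, 37C CYP2C19 reaction on proluciferin substrate, which was started by NADPH regeneration following 10 min room-temperature compound preincubation; ketoconazole positive control.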

[14] = target: Cytochrome P450 2C9 (Homo sapiens) (UniProt P11712); test: Cytochrome P450 Family 2 Subfamily C Member 9 (CYP2C9) small molecule antagonists: luciferase reporter qHTS assay (AID 1671198); note: nearly all actives have a fitted effect of over 50% in size; note: potency is the fitted concentration of half-maximal effect; for activity change, negative = inhibition: series mostly up to about 120 µM
Procedure, shortened: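 Enzyme-substrate mix preincubated with compound 10 min at room temperature; reaction started with NADPH regeneration solution, 1 h 37C. Luminescent luciferin product read after 20 min detection reagent.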

[15] = target: Cytochrome P450 1A2 (Homo sapiens) (UniProt P05177); test: Cytochrome P450 Family 1 Subfamily A Member 2 (CYP1A2) small molecule antagonists: luciferase reporter qHTS assay (AID 1671199); note: nearly all actives have a fitted effect of over 50% in size; note: potency is the fitted concentration of half-maximal effect; for activity change, negative = inhibition: series mostly up to about 120 µM
Procedure, shortened: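 Quantitative high-throughput format using the P450-Glo CYP1A2 system. Reaction initiated by NADPH regeneration solution, 1 h at room temperature, then stopped with detection reagent; luminescence measured 20 min later.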

[16] = target: Voltage-gated inwardly rectifying potassium channel KCNH2 (Homo sapiens) (UniProt Q12809); test: Human Ether-a-go-go-Related Gene (hERG) channel small molecule antagonists: fluorescence cell-based qHTS assay (AID 1671200)
Procedure, shortened: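 First, 1000 cells per well are seeded and cultured overnight at 37 C. Next, FluxOR II dye is loaded for 1 h at room temperature, protected from light. After 10 more minutes, stimulus is added and fluorescence is read.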

[17] = target: Nuclear receptor subfamily 1 group I member 2 (Rattus norvegicus) (UniProt Q9R1A7); test: Rat pregnane X receptor (rPXR) activation by small molecules, qHTS assay (AID 1346983); details: rPXR luciferase reporter cells, One-Glo luminescence, 24 h; max activation: stronger effect = higher value; note: nearly all actives have a fitted effect of over 20% in size
Procedure, shortened: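 Luminescent readout (One-Glo luciferase, 30 min room temperature) followed 24 hr compound treatment at 37 C of rPXR cells plated 2,000 per well and preincubated 5hr; qHTS format with compounds delivered in DMSO.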

[18] = target: Nuclear receptor subfamily 1 group I member 2 (Homo sapiens) (UniProt O75469); test: Human pregnane X receptor (PXR) activation by small molecules, qHTS assay (AID 1346985); note: nearly all actives have a fitted effect of over 40% in size
Procedure, shortened: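 DPX-2 cells (HepG2 co-transfected with a PXR response element and a CYP3A4-promoter luciferase construct) were seeded at 2,000 per well, rested 5 hr at 37C, then exposed to DMSO-dissolved compounds for 24 hr. Activation was read as luciferase luminescence.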

[19] = target: Thyrotropin-releasing hormone receptor (Homo sapiens) (UniProt P34981); test: qHTS assay to identify small molecule antagonists of the thyrotropin-releasing hormone receptor (TRHR) signaling pathway (AID 1346877; active = well fitted inhibition curve with a large enough effect in the repeat runs, not every such curve was filed as active; note: series mostly up to about 51 µM)
Procedure, shortened: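 Human TRHR in HEK293 cells; inhibition of the intracellular calcium rise triggered by 1 nM TRH was followed by fluorescence over 3 min. Compounds were run at 15 concentrations, three replicates each.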

[20] = target: Thyrotropin-releasing hormone receptor (Homo sapiens) (UniProt P34981); test: qHTS assay to identify small molecule agonists of the thyrotropin-releasing hormone receptor (TRHR) signaling pathway (AID 1346891; calls by dose curve;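 note: HEK293 cells expressing TRHR with calcium dye readout; series mostly up to about 58 µM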)
Procedure, shortened: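 Kinetic fluorescence (3 min, 1 s intervals) reported intracellular calcium after compound transfer onto TRHR-Hek293 cells pre-loaded with dye for 2 h at 37 °C.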
% is set by controls: 0 for no effect and ±100 for the full control effect.

Cytochrome P450 2C19 (Homo sapiens), sequence (P33261 whole entry, looked up): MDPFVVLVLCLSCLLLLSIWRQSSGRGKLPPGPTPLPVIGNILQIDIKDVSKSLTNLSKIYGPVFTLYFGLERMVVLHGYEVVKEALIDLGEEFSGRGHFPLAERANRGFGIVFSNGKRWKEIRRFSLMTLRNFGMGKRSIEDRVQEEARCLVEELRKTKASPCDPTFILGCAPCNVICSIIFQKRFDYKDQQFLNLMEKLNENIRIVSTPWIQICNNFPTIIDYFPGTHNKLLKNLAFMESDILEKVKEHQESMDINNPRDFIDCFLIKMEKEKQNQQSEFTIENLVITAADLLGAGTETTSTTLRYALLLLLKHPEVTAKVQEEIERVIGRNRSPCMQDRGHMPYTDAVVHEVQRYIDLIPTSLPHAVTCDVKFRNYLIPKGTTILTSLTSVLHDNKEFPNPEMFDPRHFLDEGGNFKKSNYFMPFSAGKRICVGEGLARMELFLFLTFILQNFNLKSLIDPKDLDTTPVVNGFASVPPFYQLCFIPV
Voltage-gated inwardly rectifying potassium channel KCNH2 (Homo sapiens), sequence (Q12809 whole entry, looked up): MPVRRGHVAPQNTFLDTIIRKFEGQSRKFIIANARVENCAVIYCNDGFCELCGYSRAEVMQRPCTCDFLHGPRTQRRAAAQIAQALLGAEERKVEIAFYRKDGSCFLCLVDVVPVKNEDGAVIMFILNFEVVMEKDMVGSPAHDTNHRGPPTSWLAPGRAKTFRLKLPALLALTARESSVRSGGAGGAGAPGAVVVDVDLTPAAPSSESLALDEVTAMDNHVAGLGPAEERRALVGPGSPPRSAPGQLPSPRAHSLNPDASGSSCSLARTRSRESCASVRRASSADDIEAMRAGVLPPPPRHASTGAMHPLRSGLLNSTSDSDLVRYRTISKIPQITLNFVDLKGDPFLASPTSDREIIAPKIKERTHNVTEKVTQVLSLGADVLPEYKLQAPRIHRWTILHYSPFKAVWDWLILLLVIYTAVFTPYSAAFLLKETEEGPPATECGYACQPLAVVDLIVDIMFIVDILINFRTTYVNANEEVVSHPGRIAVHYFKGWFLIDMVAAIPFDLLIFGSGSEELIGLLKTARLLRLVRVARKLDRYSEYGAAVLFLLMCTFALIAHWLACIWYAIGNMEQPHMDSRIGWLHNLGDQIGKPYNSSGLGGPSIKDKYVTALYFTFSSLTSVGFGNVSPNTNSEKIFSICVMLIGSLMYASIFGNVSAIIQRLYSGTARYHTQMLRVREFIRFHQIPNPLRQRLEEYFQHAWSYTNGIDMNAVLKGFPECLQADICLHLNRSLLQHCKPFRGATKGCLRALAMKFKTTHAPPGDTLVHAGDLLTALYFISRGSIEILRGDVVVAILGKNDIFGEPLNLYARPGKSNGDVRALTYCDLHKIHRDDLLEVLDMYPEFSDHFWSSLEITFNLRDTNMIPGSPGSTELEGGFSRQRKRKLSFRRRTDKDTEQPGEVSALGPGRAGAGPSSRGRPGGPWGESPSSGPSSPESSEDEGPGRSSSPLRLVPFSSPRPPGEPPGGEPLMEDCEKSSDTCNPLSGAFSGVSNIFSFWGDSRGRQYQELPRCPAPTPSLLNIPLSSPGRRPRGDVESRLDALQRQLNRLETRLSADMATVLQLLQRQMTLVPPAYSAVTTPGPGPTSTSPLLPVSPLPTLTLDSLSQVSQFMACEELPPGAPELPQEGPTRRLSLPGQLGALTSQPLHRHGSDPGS
Cytochrome P450 1A2 (Homo sapiens), sequence (P05177 whole entry, looked up): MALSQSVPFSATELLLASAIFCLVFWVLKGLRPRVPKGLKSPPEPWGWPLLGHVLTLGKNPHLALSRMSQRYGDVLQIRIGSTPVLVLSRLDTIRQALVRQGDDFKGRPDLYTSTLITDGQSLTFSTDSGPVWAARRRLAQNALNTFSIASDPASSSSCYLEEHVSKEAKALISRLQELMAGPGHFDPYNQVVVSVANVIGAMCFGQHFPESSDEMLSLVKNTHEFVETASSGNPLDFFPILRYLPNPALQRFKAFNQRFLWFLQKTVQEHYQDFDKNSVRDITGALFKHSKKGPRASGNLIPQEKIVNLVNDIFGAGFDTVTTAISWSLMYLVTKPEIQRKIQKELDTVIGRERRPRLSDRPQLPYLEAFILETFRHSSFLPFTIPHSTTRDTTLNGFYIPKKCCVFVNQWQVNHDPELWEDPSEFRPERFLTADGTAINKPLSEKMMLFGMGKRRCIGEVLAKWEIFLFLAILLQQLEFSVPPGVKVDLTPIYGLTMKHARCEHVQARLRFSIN
Nuclear receptor subfamily 1 group I member 2 (Rattus norvegicus), sequence (Q9R1A7 whole entry, looked up): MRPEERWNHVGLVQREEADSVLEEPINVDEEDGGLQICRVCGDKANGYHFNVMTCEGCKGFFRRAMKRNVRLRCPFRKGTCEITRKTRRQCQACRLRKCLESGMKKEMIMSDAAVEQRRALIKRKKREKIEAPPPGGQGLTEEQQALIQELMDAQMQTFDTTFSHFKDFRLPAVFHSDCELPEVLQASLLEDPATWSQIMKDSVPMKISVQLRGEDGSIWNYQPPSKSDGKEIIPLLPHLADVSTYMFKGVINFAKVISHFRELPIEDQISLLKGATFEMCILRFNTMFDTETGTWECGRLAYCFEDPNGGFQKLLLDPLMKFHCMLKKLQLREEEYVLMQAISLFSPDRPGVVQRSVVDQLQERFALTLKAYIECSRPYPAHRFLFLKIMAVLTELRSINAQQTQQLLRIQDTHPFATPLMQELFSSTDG
Cytochrome P450 2D6 (Homo sapiens), sequence (P10635 whole entry, looked up): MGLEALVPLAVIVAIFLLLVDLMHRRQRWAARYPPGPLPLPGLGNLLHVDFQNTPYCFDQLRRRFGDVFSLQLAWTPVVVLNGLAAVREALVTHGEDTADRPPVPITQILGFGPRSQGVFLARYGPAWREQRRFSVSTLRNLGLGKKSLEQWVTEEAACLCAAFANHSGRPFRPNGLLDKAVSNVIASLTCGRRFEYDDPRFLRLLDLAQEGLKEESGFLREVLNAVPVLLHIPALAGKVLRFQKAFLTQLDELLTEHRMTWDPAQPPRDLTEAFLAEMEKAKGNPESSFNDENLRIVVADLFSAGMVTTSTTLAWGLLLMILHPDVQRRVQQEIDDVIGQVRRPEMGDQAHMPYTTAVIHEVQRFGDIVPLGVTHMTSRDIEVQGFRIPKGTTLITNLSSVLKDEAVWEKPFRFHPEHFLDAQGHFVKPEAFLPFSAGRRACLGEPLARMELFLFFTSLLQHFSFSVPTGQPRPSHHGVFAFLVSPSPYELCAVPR
Cytochrome P450 2C9 (Homo sapiens), sequence (P11712 whole entry, looked up): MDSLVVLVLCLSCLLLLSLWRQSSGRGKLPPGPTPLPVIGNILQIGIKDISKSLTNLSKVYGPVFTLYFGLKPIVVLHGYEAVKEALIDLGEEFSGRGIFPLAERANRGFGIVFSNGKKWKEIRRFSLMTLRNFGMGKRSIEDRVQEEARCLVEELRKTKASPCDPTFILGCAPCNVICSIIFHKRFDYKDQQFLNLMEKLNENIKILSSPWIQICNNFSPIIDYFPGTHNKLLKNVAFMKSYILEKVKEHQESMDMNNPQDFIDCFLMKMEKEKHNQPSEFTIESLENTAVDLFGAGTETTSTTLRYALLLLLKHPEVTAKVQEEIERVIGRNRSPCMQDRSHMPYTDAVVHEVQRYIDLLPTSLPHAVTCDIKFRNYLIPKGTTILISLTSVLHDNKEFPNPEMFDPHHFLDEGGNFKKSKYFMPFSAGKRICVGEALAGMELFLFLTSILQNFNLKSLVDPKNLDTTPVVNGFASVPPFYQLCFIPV
Thyrotropin-releasing hormone receptor (Homo sapiens), sequence (P34981 whole entry, looked up): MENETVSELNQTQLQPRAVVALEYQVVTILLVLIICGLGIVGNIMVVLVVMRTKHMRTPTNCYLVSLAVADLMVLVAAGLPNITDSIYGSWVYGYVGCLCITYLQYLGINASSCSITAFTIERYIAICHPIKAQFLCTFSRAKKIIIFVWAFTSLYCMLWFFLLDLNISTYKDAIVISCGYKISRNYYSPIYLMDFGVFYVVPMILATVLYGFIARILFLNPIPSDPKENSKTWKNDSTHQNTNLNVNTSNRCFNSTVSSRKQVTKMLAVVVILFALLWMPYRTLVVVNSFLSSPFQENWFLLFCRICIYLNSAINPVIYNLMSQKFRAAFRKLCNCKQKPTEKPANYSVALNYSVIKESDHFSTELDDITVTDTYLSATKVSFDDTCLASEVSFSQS
Nuclear receptor subfamily 1 group I member 2 (Homo sapiens), sequence (O75469 whole entry, looked up): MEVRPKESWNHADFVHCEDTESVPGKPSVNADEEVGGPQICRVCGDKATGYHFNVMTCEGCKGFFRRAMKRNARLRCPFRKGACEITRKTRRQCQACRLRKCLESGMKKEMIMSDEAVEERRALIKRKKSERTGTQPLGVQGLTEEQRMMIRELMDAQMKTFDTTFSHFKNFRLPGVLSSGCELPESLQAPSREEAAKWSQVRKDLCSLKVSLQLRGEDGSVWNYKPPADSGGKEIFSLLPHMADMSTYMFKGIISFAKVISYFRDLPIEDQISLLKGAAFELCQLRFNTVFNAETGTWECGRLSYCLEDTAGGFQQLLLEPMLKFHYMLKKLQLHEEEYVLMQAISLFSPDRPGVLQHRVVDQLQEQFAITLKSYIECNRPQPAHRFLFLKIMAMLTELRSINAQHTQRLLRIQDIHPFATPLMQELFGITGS

O=C(O)c1cc(=O)c2c(OCC(O)COc3cccc4oc(C(=O)O)cc(=O)c34)cccc2o1
inactive: Potency [1] | Potency [2] | Potency [3] | Potency [4] | outcome [5] | Potency [6] | Potency [7] | Potency [8] | outcome [9] | Potency [10] | Potency [11] | Potency [12] | Potency [13] | Potency [14] | Potency [15] | outcome [16]

O=C(O)[C@H](O)[C@@H](O)[C@H](O)[C@H](O)CO
active: Potency [13] 89.2 µM
inactive: Potency [1] | Potency [2] | Potency [3] | Potency [4] | outcome [5] | Potency [6] | Potency [7] | Potency [8] | outcome [9] | Potency [10] | Potency [11] | max activation [17] -0.835% and -2.16% | Potency [18] | Potency [12] | activity change, negative = inhibition [14] 3.47% [at 4.07 µM] | outcome [16]

CC1CCC2CC1C2(C)C (stereo unspecified)
21.6 µM (active) and inactive: Potency [12]
inactive: Potency [1] | Potency [2] | Potency [4] | outcome [5] | Potency [19] | outcome [20] | Potency [6] | Potency [7] | Potency [8] | outcome [9] | Potency [10] | Potency [11] | Potency [13] | Potency [14] | Potency [15] | outcome [16]

CCCCOC(=O)COc1ccc(Cl)cc1Cl
active: Potency [13] 36 µM and 39.9 µM | Potency [15] 40.4 µM and 39.9 µM
inactive: Potency [1] | Potency [2] | Potency [3] | Potency [4] | outcome [5] | Potency [19] | outcome [20] | Potency [6] | Potency [7] | Potency [8] | Potency [10] | Potency [11] | Potency [12]

O=c1[nH]nnc2ccccc12
inactive: Potency [1] | Potency [2] | Potency [3] | Potency [4] | outcome [5] | Potency [6] | Potency [7] | Potency [8] | outcome [9] | Potency [10] | Potency [11] | Potency [12] | Potency [13] | Potency [15] | outcome [16]

ON=C1CCCCC1
inactive: Potency [1] | Potency [2] | Potency [3] | Potency [4] | outcome [5] | Potency [6] | Potency [7] | Potency [8] | outcome [9] | Potency [10] | Potency [11] | Potency [12] | Potency [14] | outcome [16]
32 µM (active) and inactive: Potency [13] | Potency [15]

CCCCC(CC)CO (stereo unspecified)
inactive: Potency [1] | Potency [2] | Potency [3] | Potency [4] | outcome [5] | Potency [6] | Potency [7] | Potency [8] | outcome [9] | Potency [10] | Potency [11] | Potency [12] | Potency [13] | Potency [15] | outcome [16]

O=C(CC(C(=O)OC1CCCCC1)S(=O)(=O)O)OC1CCCCC1 (stereo unspecified)
active: Potency [11] 26.9 µM
inactive: Potency [1] | Potency [2] | Potency [3] | Potency [4] | outcome [5] | Potency [6] | Potency [7] | Potency [8] | outcome [9] | Potency [10] | Potency [12] | Potency [13] | Potency [15] | outcome [16]

CN(C)CCC(c1ccccc1)c1ccccn1 (stereo unspecified)
40 µM (active) and inactive: Potency [15]
inactive: Potency [1] | Potency [2] | Potency [3] | Potency [4] | outcome [5] | Potency [19] | outcome [20] | Potency [6] | Potency [7] | Potency [8] | Potency [10] | max activation [17] -3.67% | Potency [13] | Potency [14] | outcome [16]
active: Potency [12] 35.7 µM

CCCCC(CC)COC(=O)CS (stereo unspecified)
inactive: Potency [1] | Potency [2] | Potency [3] | Potency [4] | outcome [5] | Potency [19] | outcome [20] | Potency [6] | Potency [7] | Potency [8] | Potency [10] | Potency [11] | outcome [16]
64.1 µM (active) and inactive: Potency [15]
active: Potency [12] 28.6 µM | Potency [14] 64.1 µM and 71 µM
25.5 µM (active) and inactive: Potency [13]

FC(F)(F)c1ccc(Cl)c(Cl)c1
inactive: Potency [1] | Potency [2] | Potency [3] | Potency [4] | outcome [5] | Potency [19] | outcome [20] | Potency [6] | Potency [7] | Potency [8] | Potency [10] | Potency [11] | Potency [12] | Potency [13] | outcome [16]

O=C(OCCOCCOC(=O)c1ccccc1)c1ccccc1
inactive: Potency [1] | Potency [2] | Potency [4] | outcome [5] | Potency [19] | outcome [20] | Potency [6] | Potency [7] | Potency [8] | outcome [9] | Potency [10] | Potency [11] | Potency [12] | outcome [16]
active: Potency [13] 35.5 µM and 39.9 µM | Potency [15] 5.01 µM and 8.94 µM

CC(=O)CC(=O)Nc1ccccc1
active: Potency [13] 70.9 µM | Potency [15] 35.5 µM and 39.9 µM
inactive: Potency [1] | Potency [2] | Potency [3] | Potency [4] | outcome [5] | Potency [6] | Potency [7] | Potency [8] | outcome [9] | Potency [10] | Potency [11] | Potency [12] | outcome [16]
